Compound activity as filed in PubChem BioAssay.
Shown are actives, neighbours in structure and some others; about 8.8% of the full set was active somewhere.
LMNA splice mod – LMNA splicing modulation; Potency, µM (highest dose often 46.1 µM), for the others: at the highest dose ratio change, negative = inhibition, actives largely listed as inhibitors; HeLa LMNA splicing GFP/RFP minigene ratio, 48 h; hit rate 0.01% among 200,000; active = well fitted inhibition curve with a large enough effect in the signal ratio, with a control signal flat, not every such curve was filed as active; inconclusive = small, poorly fitted or top-dose-only effect, or effect the other way, or a change in a side signal; the % refers to the signal ratio; also: % is scaled to controls: 0 for no effect and ±100 for the full control effect
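S3 HeLa cells stably expressing lamin A-EGFP splicing minigene plus DsRed2, 600 cells/well, 48 h compound exposure at 37C. Laser-scanning cytometry; analysed as GFP (500-530 nm)/RFP (575-640 nm) total intensity ratio; 0.5% DMSO vehicle.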
HttQ103 aggreg – inhibitors of mutant huntingtin aggregate formation in PC12 cells | PC12 HttQ103-GFP aggregates, Acumen cytometry, 40 h | hit rate 1.1% among 220,000 | AID 1688 | Potency, µM (series often up to 46.1 µM), for the others: at the highest dose activity change, negative = inhibition, hits mostly inhibitors; active = well fitted curve in the direction sought with a large enough effect; inconclusive = small, poorly fitted or top-dose-only effect, or another doubt; inactive = no such curve, though single readings can be large; an effect the other way counts as inactive or inconclusive; also: % is scaled to controls: 0 for no effect and ±100 for the full control effect; nearly all actives have a fitted effect of over 60% in size
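Aggregates are detected as GFP objects 1–25 µm with signal 6 STDEV over background in lysates of induced PC12 cells. These carry Huntingtin exon 1 with 103 glutamines fused to GFP under an ecdysone promoter; compounds titrated.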
HTT cytoprotect – cytoprotection in Huntington HTT-Q103 PC12 cell model. AID 1471. PC12 HTT-Q103 induced, cytoprotection, ATP luminescence, 40 h. hit rate 0.14% among 230,000. Potency, µM (series often up to 56.4 µM), without a hit: cytoprotection (ATP increase), most hits filed as activators; active = well fitted curve in the direction sought with a large enough effect; inconclusive = small, poorly fitted or top-dose-only effect, or another doubt; inactive = no such curve, though single readings can be large; an effect the other way counts as inactive or inconclusive; also: % of control where 0% means no effect; nearly all actives have a fitted effect of over 45% in size
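Readout: ATPlite luminescence (ATP level). Model: stable PC12, inducible Htt exon1 Q103-GFP. Inducer: tebufenozide, 100 nM final. Compounds: dose series. No G418 in medium.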
HPGD block – HPGD (human) dehydrogenase inhibition. purified HPGD, NADH fluorescence kinetic, PGE2 substrate. P15428. AID 894. hit rate 4.3% among 150,000. Potency, µM, inactives show top-dose activity change, negative = inhibition, actives largely listed as inhibitors; also: % is scaled to controls: 0 for no effect and ±100 for the full control effect
Target sequence (P15428 whole entry, looked up): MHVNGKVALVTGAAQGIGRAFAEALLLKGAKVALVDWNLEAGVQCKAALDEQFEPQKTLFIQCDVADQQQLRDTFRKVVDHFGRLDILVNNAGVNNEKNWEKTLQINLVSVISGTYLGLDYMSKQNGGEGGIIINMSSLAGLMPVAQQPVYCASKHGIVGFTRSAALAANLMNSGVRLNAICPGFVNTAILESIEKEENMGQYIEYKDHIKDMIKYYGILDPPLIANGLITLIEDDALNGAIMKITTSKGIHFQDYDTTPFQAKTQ
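NADH formation kinetics: reaction with 30 uM PGE2 and 1 mM NAD+ (final), 20 nM enzyme, Tris-HCl pH 8 with Tween 20, after 15 min compound preincubation at room temperature. Fluorescence change, last versus first of five reads.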
ALDH1A1 block – ALDH1A1 (human) enzyme inhibition. AID 1030. hit rate 7.3% among 220,000. Potency, µM (top dose mostly 75.3 µM), for inactives: top-dose activity, negative = inhibition, hits mostly inhibitors. Purified ALDH1A1, NADH fluorescence, propionaldehyde substrate. P00352;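 also: plate controls were no enzyme wells and a reference inhibitor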
Target sequence (P00352 whole entry, looked up): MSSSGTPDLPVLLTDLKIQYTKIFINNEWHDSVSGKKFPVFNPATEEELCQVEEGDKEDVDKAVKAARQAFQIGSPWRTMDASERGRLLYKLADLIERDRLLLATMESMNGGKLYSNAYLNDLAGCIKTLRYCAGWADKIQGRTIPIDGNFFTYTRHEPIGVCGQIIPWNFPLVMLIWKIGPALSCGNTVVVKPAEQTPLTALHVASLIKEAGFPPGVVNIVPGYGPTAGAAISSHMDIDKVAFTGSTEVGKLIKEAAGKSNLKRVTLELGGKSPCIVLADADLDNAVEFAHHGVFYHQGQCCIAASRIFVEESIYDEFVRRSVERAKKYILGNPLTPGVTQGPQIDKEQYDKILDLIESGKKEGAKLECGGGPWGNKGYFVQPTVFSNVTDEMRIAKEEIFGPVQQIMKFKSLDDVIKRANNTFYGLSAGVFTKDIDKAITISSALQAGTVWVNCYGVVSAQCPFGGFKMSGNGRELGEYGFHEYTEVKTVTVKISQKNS
* marks the source's active call; other numbers are inactive results; ? = inconclusive; nt = no result given; ! = repeats disagree; [ ] = remark or other dose. Unless noted, calls follow the shape of the dose curve; as a rule, active = well fitted inhibition curve with a large enough effect (not every such curve was filed as active); inconclusive = small, poorly fitted or top-dose-only effect, or another doubt; inactive = no such curve, though single readings can be large or run the other way. Potency is read from the fitted curve at half-maximal effect.

SMILES | LMNA splice mod | HttQ103 aggreg | HTT cytoprotect | HPGD block | ALDH1A1 block
Cc1nn(Cc2ccccc2Cl)c(C)c1NC(=O)CCCn1nc([N+](=O)[O-])c(Cl)c1C | -14.4% | -18.6% | 1.7%[10 µM] | -10.4% | 8.91µM*
CCCCC(=O)Nc1ccc2nc(SCC(=O)N3CCc4ccccc43)sc2c1 | -9.9%[46 µM] | nt | nt | nt | nt
COc1ccc(CCN(C)CC(O)c2ccccc2)cc1OC (configuration not stated) | 5.9%[46 µM] | -7.7% | -38.2% | nt | 17.8µM*
CCCn1c(SCC(=O)N2CCc3ccccc3C2)nc2c1c(=O)n(C)c(=O)n2C | 7.2% | -8.3% | -5.2%[10 µM] | -2.3% | -8.6%
COC(Cn1c(-c2cccc(S(=O)(=O)N(C)C)c2)n[nH]c1=S)OC | -20.7%[46 µM] | 13.5% | -36.6% | nt | ?
CCCC1CC(C(=O)N[C@H](C(C)O)C2OC(SC)[C@@H](O)C(O)C2O)N(C)C1 (some centres not stated) | nt | nt | -5.4% | -7.7% | -10.9%
COC(=O)c1c(NC(C)=O)sc(Cc2ccccc2)c1C | 5.6% | 16.3% | -45.0% | -8.5% | -3.7%
Cc1ccccc1NC(=O)CSc1nnnn1C | 0.2% | 5.5% | -6.3% | -12.8% | 11.3%
COc1cc2c(cc1NC(=O)CSc1nnc(Cc3cccs3)n1C)oc1ccccc12 | 1.5% | 0.8% | 5.4%[10 µM] | -17.0% | 14.1µM*
CN(C)CC/C=C1\c2ccccc2COc2ccccc21 | ? | -12.1% | ? | -8.3% | 17.8µM*!
COc1ccccc1N(C)S(=O)(=O)c1ccc(C(=O)OCC(=O)NCCC2=CCCCC2)cc1 | 7.3% | -12.7% | 12.9%[10 µM] | -2.0% | -8.7%
O=C1C2C3C=CC(CC3)C2C(=O)N1/N=C/c1ccco1 (configuration not stated) | nt | 9.6% | -68.8% | nt | ?
O=C1Nc2cc(C(=O)N3CCc4ccccc4C3)ccc2S/C1=C\c1ccccc1 | ? | -25.9% | 2.82µM* | 15.8µM* | ?
CCC(C)N(C(=O)CSc1ccc(NC(C)=O)cc1)C1CCS(=O)(=O)C1 (configuration not stated) | 8.9%[46 µM] | ? | -15.5% | nt | 6.3%
O=C(/C(=C/O)N=Nc1ccccc1)c1cccs1 | 9.8%[46 µM] | -11.5% | 11.7%[10 µM] | nt | 10µM*
COc1ccc(Cl)cc1NC(=S)NCc1ccco1 | -5.6% | -7.2% | -11.5% | 12.6µM* | 4.4%
CCOc1ccccc1N1CCN(C2=C(NS(=O)(=O)c3cccs3)C(=O)c3ccccc3C2=O)CC1 | -7.2% | -12.8% | -32.1% | -16.7% | 10µM*
O=C(c1cnc(-c2ccc(Cl)cc2)s1)c1ccc(Cl)cc1Cl | 1.5% | -5.8% | -4.8% | 35.5µM* | -4.6%
CC(C)C(=O)Nc1nnc(SCc2cc(=O)n3ccccc3n2)s1 | -11.4%[46 µM] | nt | nt | nt | nt
COc1cccc(-c2nn(-c3ccccc3)cc2C(=O)Nc2nccs2)c1 | ? | ? | -46.5% | ? | ?
COC(=O)[C@H]1O[C@@H](c2cc(OC)c(C)c(OC)c2OCc2ccccc2)[C@H](C)[C@H]2O[C@@]12C | nt | nt | -61.1% | -2.7% | -3.2%
CCOC(=O)OCC1OC(c2ccccc2)C=CC1Oc1ccc(F)cc1C (configuration not stated) | nt | nt | 12.1%[10 µM] | nt | 5.6%[13.5 µM]
COc1ccc(-c2noc(CSc3nc(N)c(-c4ccccc4)c(=O)[nH]3)n2)cc1OC | -18.8% | 5.7% | 4.0%[0.074 µM] | 15.8µM* | ?
CCOC(=O)N1CCN(Cc2nc3c(c(=O)[nH]c(=O)n3C)n2Cc2ccccc2C)CC1 | 4.0% | 7.0% | -32.4% | -2.9% | ?
CC(NC(=O)Cn1c(-c2cccs2)cc2cc(F)ccc21)c1ccccc1 (configuration not stated) | -9.0%[46 µM] | nt | nt | nt | nt
SMILES | LMNA splice mod | HttQ103 aggreg | HTT cytoprotect | HPGD block | ALDH1A1 block
O=C(CSc1nc2ccccc2n1CC(=O)N1CCCCC1)N1CCCCC1 | nt | -17.5%[9.22 µM] | -2.9%[10 µM] | nt | nt
CC(=O)NC1C(=O)Nc2c1cccc2C(F)(F)F (configuration not stated) | -1.1% | -15.8% | -1.8% | -4.8% | 0.282µM*
COc1cccc(N2CCN(C(=O)c3ccc4nc(N5CCC(C)CC5)sc4c3)CC2)c1 | nt | 10.5%[9.22 µM] | -11.6%[10 µM] | nt | nt
Cc1ccc(S(=O)(=O)N/N=C/c2ccc(O)cc2O)cc1[N+](=O)[O-] | nt | -5.4%[9.22 µM] | -8.5%[10 µM] | nt | nt
O=C(COc1ccccc1)N1CCN(c2ccc([N+](=O)[O-])c(N3CCCCC3)c2)CC1 | 6.2% | -33.0% | -22.7% | -15.1% | 10µM*
CCOc1nc(OCC)nc(N2CCC(C)CC2)n1 | 18.0% | 11.9% | -2.1%[10 µM] | -2.6% | 10µM*
CCOc1ccc(CC(=O)C2C(=O)CCCC2=O)cc1OCC | 0.2% | 6.7% | -16.6% | -2.0% | ?
CCCCN(C)C1CCN(C(=S)Nc2cccc(SC)c2)CC1 | -3.8%[46 µM] | -2.3% | -29.0% | nt | 10.2%
CCCC(=O)NC(c1cccs1)c1cc([N+](=O)[O-])c2cccnc2c1O (configuration not stated) | ? | 11.2µM* | 7.7%[10 µM] | -19.5% | 0.3%
COc1cccc(C(c2sc3nc(C)nn3c2O)N2CCc3ccccc3C2)c1 (configuration not stated) | -8.4% | -6.5% | 5.2%[10 µM] | 11.2µM* | ?
CC1(C)CC(=O)c2cc3c(N)c(C(=O)NCc4ccccc4)sc3nc2C1 | 9.5% | -12.1% | -8.3% | 0.8% | ?
Cc1cc(C)nc(-n2ncc3c2CCCC3=O)n1 | nt | ? | 25.1µM* | nt | 0.2%
Cc1cc(NC(=O)C2CC2)ncc1NC(=O)c1ccccn1 | 9.3%[46 µM] | 11.7%[9.22 µM] | -2.3%[10 µM] | nt | -11.1%
COCCCNC(=O)CC(NS(=O)(=O)c1ccc(C)cc1)c1ccco1 (configuration not stated) | 2.3% | 8.0% | 1.0% | -11.9% | 0.4%
CCOc1ccccc1-n1nnnc1SCC(=O)OC | nt | 24.1% | -14.6%[10 µM] | nt | -15.0%
C/C=C/Cn1c(SCc2ccccc2)nc2c1c(=O)[nH]c(=O)n2C | 10.3% | 6.7% | -25.2%[10 µM] | 20µM* | 14.1µM*
COc1ncc2nc(-c3ccc(Cl)cc3)c(=O)n(Cc3cccs3)c2n1 | 17.8% | nt | 1.7% | nt | ?
Cc1ccc2c(CC(=O)NCc3ccco3)coc2c1C | ? | -4.2% | -23.4%[10 µM] | 2.82µM* | 25.1µM*
Cc1ccc2nc(SCc3nnc(-c4cccs4)o3)[nH]c2c1 | -2.3% | 6.8%[9.22 µM] | -29.6%[10 µM] | 31.6µM* | 22.4µM*
Cc1ccc(Cc2c(C)nn(-c3nc(C)c(C(=O)N4CCCCC4C)s3)c2C)cc1 (configuration not stated) | -8.2%[46 µM] | nt | nt | nt | nt
Nc1nnc(CC(c2ccccc2)c2ccccc2)s1 | -7.7% | 7.2% | 12.7% | 22.4µM* | 1.5%
O=C(CCCC(=O)N1CCc2ccccc21)N1CCc2ccccc21 | 3.0% | 0.2% | -6.9% | -8.0% | 9.7%
CCCn1c(SCC(=O)Nc2ccccc2-c2ccccc2)nnc1-c1ccoc1C | ? | -1.6% | -13.1%[10 µM] | -1.5% | 31.6µM*
CC/C=C\C/C=C\C/C=C\C/C=C\C/C=C\C/C=C\CCC(=O)O[C@H](COCCCCCCCCCCCCCCCC)COP(=O)([O-])OCC[N+](C)(C)C | nt | nt | -21.1% | -4.9% | 0.7%
